Data on 8 molecules can be found in PubChem BioAssay (NCI).

Structures are written as SMILES. This is part of a sample that, as a whole, favours compounds with a hit. Of some 83,000 tested, about 20% had one in any assay.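 48-hour exposure, single concentration, 96-well plates; percent growth endpoint where 0 means no net growth. Active: below 10.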 Values without a mark were called inactive. Calls of active or inactive are those of the source.

Some test systems named below: EKVX NSCLC; SN12C renal; UO-31 renal; TK-10 renal; ACHN renal; CAKI-1 renal; CCRF-CEM leukemia; MOLT-4 leukemia; SR leukemia; RPMI-8226 leukemia; OVCAR-8 ovarian; OVCAR-5 ovarian; OVCAR-4 ovarian; SK-OV-3 ovarian; IGROV1 ovarian; HS 578T breast; NCI/ADR-RES ovarian; T-47D breast; A498 renal; OVCAR-3 ovarian.
Assay in all cases: NCI-60 one-dose screen, 48 h (100 = growth as untreated, 0 = no growth, -100 = all killed)
Common to all, as to conditions: 10 µM unless noted

Consider `O=C(N/N=C/c1ccc(Cl)s1)c1[nH]c2ccc(Br)cc2c1-c1ccccc1`, for which the growth in the experiment on EKVX NSCLC was 41.7%; with SN12C renal it was 50.4%; in the experiment with UO-31 renal, 46.2%; with TK-10 renal, 111%; in the experiment with ACHN renal, 25.3%; in the experiment on CAKI-1 renal, 23.8%. In addition, the growth was 10.9% in the experiment on CCRF-CEM leukemia; 14.1% with MOLT-4 leukemia; 9.05% (active) in the experiment with SR leukemia; 5.6% (active) in the experiment on RPMI-8226 leukemia; 2.09% (active) in the experiment on OVCAR-8 ovarian; 52.9% in the experiment with OVCAR-5 ovarian. Further, the growth was 69.5% with OVCAR-4 ovarian; 29.6% in the experiment on SK-OV-3 ovarian; 19.5% in the experiment on IGROV1 ovarian; 27% in the experiment with HS 578T breast; 17.2% in the experiment with NCI/ADR-RES ovarian; 64.7% in the experiment with T-47D breast.
Regarding `COc1ccc(-c2nc3ccc(-c4nnc(SCC(=O)Nc5ccc(C(C)=O)cc5)o4)cc3[nH]2)cc1`, the growth was 99.2% in the experiment with EKVX NSCLC; 113% with SN12C renal; 94.1% in the experiment with UO-31 renal; 116% with TK-10 renal; 102% in the experiment with ACHN renal; 110% in the experiment on A498 renal. Further, the growth was 100% with CCRF-CEM leukemia; 87.8% in the experiment on MOLT-4 leukemia; 89.5% in the experiment on SR leukemia; 97.1% in the experiment on RPMI-8226 leukemia; 108% in the experiment on OVCAR-8 ovarian; 107% in the experiment on OVCAR-5 ovarian. The growth in the experiment with OVCAR-4 ovarian is 109%; in the experiment with SK-OV-3 ovarian, 118%; with IGROV1 ovarian it was 107%; in the experiment with OVCAR-3 ovarian, 138%; in the experiment on HS 578T breast it was 96.8%; with NCI/ADR-RES ovarian, 118%. In addition, the growth in the experiment with T-47D breast is 105%.
As to `Nc1c(C(=O)c2ccc(Br)cc2)oc2nc(-c3cnccn3)cc(-c3cccs3)c12`, the growth in the experiment on EKVX NSCLC was 102%; with SN12C renal it was 97.9%; with UO-31 renal it was 87.1%; in the experiment on TK-10 renal, 172%; in the experiment with ACHN renal it was 103%; in the experiment with CAKI-1 renal it was 95.2%. The growth in the experiment on CCRF-CEM leukemia is 100%; in the experiment with MOLT-4 leukemia, 95%; in the experiment with SR leukemia, 91.7%; in the experiment on RPMI-8226 leukemia, 99.8%; with OVCAR-5 ovarian, 112%; with OVCAR-4 ovarian, 96.3%. Further, the growth was 98.6% in the experiment with SK-OV-3 ovarian; 97.4% with IGROV1 ovarian; 108% in the experiment with OVCAR-3 ovarian; 101% in the experiment with HS 578T breast; 102% in the experiment with NCI/ADR-RES ovarian; 91.4% in the experiment on T-47D breast.
Take `CCCCCCNC(=O)Oc1ccc(/C(=C(/C)c2ccccc2)c2ccc(OCCN3CCCCCC3)cc2)cc1`: the growth in the experiment on EKVX NSCLC was 64.2%; with SN12C renal, 42.8%; with UO-31 renal, 28.9%; with TK-10 renal, 104%; in the experiment on ACHN renal it was 69.3%; with A498 renal it was 78.7%. The growth in the experiment on CCRF-CEM leukemia was 16.3%; in the experiment on MOLT-4 leukemia, 4.41% (active); in the experiment on SR leukemia it was -37.4% (active); in the experiment on RPMI-8226 leukemia, -27.7% (active); in the experiment on OVCAR-5 ovarian, 69.3%; in the experiment on OVCAR-4 ovarian, 49.7%. In addition, the growth was 51.4% in the experiment on IGROV1 ovarian; 48.9% in the experiment on OVCAR-3 ovarian; 51.4% with HS 578T breast; 64.5% in the experiment with NCI/ADR-RES ovarian; 21.6% in the experiment on T-47D breast.
In the case of `CCN(CC)c1ccc(C=O)c(OCc2cn(CC(=O)Nc3ccc(Cl)cc3)nn2)c1`, the growth with EKVX NSCLC is 82.8%; in the experiment on SN12C renal, 63.5%; in the experiment on UO-31 renal, -58.2% (active); with TK-10 renal, 83.8%; in the experiment on ACHN renal, 24.3%; with A498 renal it was 89.2%. Besides, the growth in the experiment with CCRF-CEM leukemia is 72.7%; with MOLT-4 leukemia, 51.9%; with SR leukemia, 47%; in the experiment with RPMI-8226 leukemia, 57.9%; in the experiment on OVCAR-8 ovarian, 75.3%; in the experiment on OVCAR-5 ovarian, 91%. Besides, the growth in the experiment on OVCAR-4 ovarian was 70.4%; in the experiment with SK-OV-3 ovarian, 86.8%; in the experiment with IGROV1 ovarian, 74.7%; in the experiment with OVCAR-3 ovarian, 83.5%; in the experiment with HS 578T breast, 87.8%; in the experiment on T-47D breast, 59.8%.
For `C#Cc1nc(C2=C(C)C(OC(C)=O)/C(=N/OC(C)=O)C2)cs1` (centres undefined), the growth was 9.96% (active) in the experiment with EKVX NSCLC; 86.6% in the experiment with SN12C renal; -88.9% (active) in the experiment on UO-31 renal; 203% in the experiment on TK-10 renal; -66% (active) in the experiment with ACHN renal; -50.2% (active) in the experiment with CAKI-1 renal. Further, the growth with CCRF-CEM leukemia was -39% (active); with MOLT-4 leukemia, -35.2% (active); in the experiment with SR leukemia, -25.6% (active); with RPMI-8226 leukemia, -45.1% (active); in the experiment on OVCAR-8 ovarian, 0.146% (active); with OVCAR-5 ovarian, 30.1%. Also, the growth in the experiment on OVCAR-4 ovarian was -46% (active); with IGROV1 ovarian, -59% (active); with OVCAR-3 ovarian it was -15.8% (active); in the experiment on HS 578T breast, 4.76% (active); with NCI/ADR-RES ovarian, -5.63% (active); in the experiment with T-47D breast, 67%.
Regarding `COc1cc(/C=C/C(=O)c2cc(OC)c(OC)c(OC)c2)ccc1Oc1nc(NCCO)nc(N2CCOCC2)n1`, the growth was 11.2% with EKVX NSCLC; 9.45% (active) with SN12C renal; 20.9% in the experiment on UO-31 renal; 20.9% in the experiment with TK-10 renal; -52.5% (active) in the experiment with ACHN renal; 15.6% in the experiment on CAKI-1 renal. For the same molecule, the growth in the experiment on CCRF-CEM leukemia is 0.121% (active); in the experiment on MOLT-4 leukemia, 6.72% (active); in the experiment on SR leukemia, -0.481% (active); in the experiment on RPMI-8226 leukemia, -24.9% (active); with OVCAR-5 ovarian, 18.3%; with OVCAR-4 ovarian, 20%. In addition, the growth with IGROV1 ovarian was 1.1% (active); in the experiment on OVCAR-3 ovarian, -3.03% (active); in the experiment on HS 578T breast it was 7.51% (active); in the experiment with NCI/ADR-RES ovarian, 64.5%; with T-47D breast it was 19.2%.
Turning to `COc1ccc(NC(=O)c2sc3nc(-c4cnccn4)cc(-c4cccs4)c3c2N)cc1`, the growth was 87.6% with EKVX NSCLC; 80.8% in the experiment with SN12C renal; 52.3% with UO-31 renal; 105% with TK-10 renal; 43.8% in the experiment with ACHN renal; 49.5% in the experiment with A498 renal. For the same molecule, the growth was 94.6% in the experiment on CCRF-CEM leukemia; 83.5% in the experiment with MOLT-4 leukemia; 71.6% in the experiment with SR leukemia; 74.2% in the experiment with RPMI-8226 leukemia; 71.7% with OVCAR-8 ovarian; 93.1% in the experiment with OVCAR-5 ovarian. Further, the growth in the experiment on OVCAR-4 ovarian was 82.1%; in the experiment with SK-OV-3 ovarian, 23.1%; with IGROV1 ovarian, 86.3%; in the experiment on OVCAR-3 ovarian it was 76.8%; with HS 578T breast, 73.7%; with NCI/ADR-RES ovarian, 78.2%. In the experiment with T-47D breast, the growth is 67.8%.
